Laboratory results: PubChem BioAssay (NCI)
About 83,000 compounds went through this panel and 20% of them were active in at least one assay; those are over-represented in the sample as a whole.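 The endpoint reported here, percent growth, reads 100 for growth as untreated, 0 for no net growth and -100 for all cells dead.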 A number with no mark means an inactive call. Active and inactive are the calls of the source.

What follows are compounds tested on U251 CNS (assay: NCI-60 one-dose screen, 48 h (100 = growth as untreated, 0 = no growth, -100 = all killed)). Conditions: 10 µM.
Protocol: Growth inhibition of the U251 human tumor cell line is measured as a screen for anti-cancer activity. Cells are grown in 96 well plates and exposed to the test compound for 48 hours. Compounds are tested at a single concentration, which is 10^-5 M for most compounds. The reported endpoint is percent growth (GI% or GIPRCNT), where numbers from 0 - 100% represent growth inhibition, and numbers from -100% - 0 represent cell death. For example, a value of 40 represents 60% growth inhibition. A value of 0 means no net growth occurred over the course of the experiment. A value of -40 indicates 40% of cells at the beginning of the experiment died by the end of the experiment. A value of -100 means all cells are dead at the end of the experiment.
NCI-60 Human Tumor Cell Lines Screen was performed using the standard one-dose NCI protocol, which is described in more detail at https://dtp.cancer.gov/discovery_development/nci-60/default.htm.
Compounds with GIPRCNT values below 10 were considered active. Activity score was based on GIPRCNT using the following formula: […]
Score is 0 for GIPRCNT values of 100 or above, 50 for GIPRCNT values of 0, and 100 for GIPRCNT values of -100.

Compound | growth
O=C(CSc1nnc(-c2ccc3nc(-c4ccc(Cl)cc4)[nH]c3c2)o1)Nc1ccc(Br)cc1 | -63.9% (active)
O=C(CNc1nc(-c2ccccc2)cs1)Nc1ccccc1 | -85.2% (active)
COc1ccc2[nH]c(O)c(N=NC(=O)COc3ccc(NC(=O)Nc4ccc(Cl)cc4)cc3)c2c1 | -87.2% (active)
CC1=C(c2cc(-c3ccc(Cl)cc3)c(C#N)c(N)n2)C(c2ccccc2)NC(=S)N1 (stereo not given) | 38.8%
CC(=O)Nc1ccc(-c2cn(-c3cccc(C(=O)Nc4cc(CN5CCOCC5)cc(C(F)(F)F)c4)c3)nn2)cn1 | -71.9% (active)
O=c1cc(-c2ccccc2)oc2cc(OCCCCNCc3ccccc3)cc(O)c12 | -64.7% (active)
CCOC(=O)C1=C(N)N(c2ccc(Cl)cc2)C2=C(C(=O)CC(C)(C)C2)C1c1ccc(N2CCOCC2)cc1 (stereo not given) | 88.2%
O=c1oc2ccc(-c3ccc(F)cc3F)cc2c(=O)n1-c1ccc(F)cc1 | 18%
CC1=N/C(=C\c2ccc(N(C)C)cc2)C(=O)N1CCc1ccc(S(N)(=O)=O)cc1 | 91.8%
O=C1NC(=NC23CC4CC(CC(C4)C2)C3)N/C1=C\c1ccc2ncsc2c1 | 10.2%
COc1ccc(-c2ccc(/C=N/NC(=O)c3[nH]c4ccc(Br)cc4c3-c3ccccc3)s2)cc1 | 35.9%
O=C(c1ccccc1)n1ccc(-c2cc3cc(Br)ccc3oc2=O)n1 | 27.8%
CC1(c2ccccc2)NC(=O)N(CC(=O)Nc2ccc(C(=O)/C=C/C=C/c3ccccc3)cc2)C1=O (stereo not given) | 14.7%
Cc1ccc(-c2nc3ccc(C(=O)N=Nc4c(O)[nH]c5ccc([N+](=O)[O-])cc45)cc3[nH]2)cc1 | 5.86% (active)
Cc1ccc(-c2cc(-c3cc4ccccc4nc3Cl)[nH]c(=S)n2)cc1 | 71.8%
O=c1[nH]c2ccccc2cc1CSc1ccc(Nc2nccc(-c3ccc4c(c3)OCO4)n2)cc1 | 75.8%
COc1cc(C2CC(c3ccc(C)cc3)=Nc3c(N)nc(N)nc3N2)ccc1Oc1nc(Nc2ccc(F)cc2)nc(N(C)C)n1 (stereo not given) | 52.2%
CN(C)c1nc(NCCNS(=O)(=O)c2ccc(C(=O)/C=C/c3ccccc3)cc2)nc(Nc2ccc(F)cc2)n1 | -56.2% (active)
c1ccc(C(=C(c2ccc(OCCN3CCCCC3)cc2)c2ccc(OCCN3CCCCC3)cc2)C2CCCC2)cc1 | -96.4% (active)
CC(=O)Nc1ccc(-c2cn(-c3cccc(C(=O)Nc4cccc(OC(F)(F)F)c4)c3)nn2)cn1 | 73.6%

Compound | growth
CN1CCN(c2ccc(Nc3nc(NCCCNC(=O)c4ccc(Cl)cc4)c4sccc4n3)cc2)CC1 | 44.6%
O=C1Nc2cc(Cl)ccc2/C1=C/c1cccc(OCc2ccccc2)c1 | -64.6% (active)
CC(=O)Nc1nc(-c2ccc(N3CCN(C)CC3)c(NS(=O)(=O)c3ccc(C(F)(F)F)cc3)c2)cs1 | 23.1%
COc1ccc(N(C)c2cc(C#N)nc3ccccc23)cc1N | 9.78% (active)
O=S(=O)(Nc1ncccn1)c1ccc(-n2c(-c3ccccc3)nc(-c3ccccc3)c2-c2ccccc2)cc1 | 81.5%
OCCNc1oc(-c2ccccc2)nc1[P+](c1ccccc1)(c1ccccc1)c1ccccc1 | 14.7%
CN(C)CCNC(=O)OCCCCOc1cc(O)c2c(=O)cc(-c3ccccc3)oc2c1 | -64.1% (active)
Cc1cc(=O)oc2cc(OCCCCOc3ccc(/C=C/C(=O)Nc4ccccc4[N+](=O)[O-])cc3)ccc12 | 106%
CCOC(=O)CNC(=O)CN(Cc1ccccc1)C(=O)[C@@]1(C)CCC[C@]2(C)[C@H]3CC4C(C(C)C)=C[C@]3(CC[C@H]21)[C@@H]1C(=O)CCC(=O)[C@H]41 | 63.8%
Nc1n[nH]c2cccc(C#Cc3cccc(NC(=O)Nc4cc(C(F)(F)F)cc(C(F)(F)F)c4)c3)c12 | -78.5% (active)
O=C(CSc1nnc(-c2c[nH]c3ccccc23)n1-c1ccccc1)c1ccc(Br)cc1 | 61.6%
O=C1CCC(N2Cc3c(NCc4ccc(-c5ccccc5)cc4)cccc3C2=O)C(=O)N1 (stereo not given) | 49.6%
Cc1ccc(/C=C/C(=O)c2ccc(S(=O)(=O)NCCNc3nc(Nc4ccc(F)cc4)nc(N(C)C)n3)cc2)cc1 | -57.3% (active)
O=C(NCCCCCCCCCC[P+](c1ccccc1)(c1ccccc1)c1ccccc1)c1ccc(-n2nc(-c3ccccc3O)nc2-c2ccccc2O)cc1 | -50% (active)
O=C1Nc2ccc(F)cc2/C1=C/c1cccc(OCc2ccccc2)c1 | 6.3% (active)
O=C(O)CCCCCCCCCCN1C(=O)/C(=C/c2cnc(-c3ccc(Cl)cc3)s2)SC1=S | -13% (active)
CC[C@]12C=CCN3CC[C@@]4(c5cc(C#CCNc6ccc(C)c(Nc7nccc(-c8cccnc8)n7)c6)c(OC)cc5N(C)[C@H]4[C@@](O)(C(=O)OC)[C@@H]1OC(C)=O)C32 (stereo not given in full) | 40.8%
N#Cc1c(-c2ccc(F)cc2)nc(SCc2ccc(F)cc2)nc1N1CCOCC1 | 47.1%
Cc1ccc(-c2nc(Nc3ccccc3C(=O)O)c3ccccc3n2)cc1 | 18.4%
CCN(CC)CCOc1ccc(C(=C(C)c2ccccc2)c2ccc(OCCN(CC)CC)cc2)cc1 | -21.8% (active)
